This excerpt belongs to a sample that is enriched for hits.
NOMO-1 viab: STK33 inhibitor candidate reducing NOMO-1 cell viability. NOMO-1 AML viability, CellTiter-Glo luminescence, 72 h. inhibition, % (concentration not given with the values). 37,000 compounds, 7.5% hits. AID 2330; in the data active = inhibition above about 80%
PD-1 reversal: activators reversing PD-1 mediated T-cell inhibition | activation, % (test concentration not listed) | primary human CD4 T cells, PD-L1 beads, CellTiter-Glo 96 h | AID 2316 | 29,000 tested, under 10 active; call rule not given here;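 also: 0% = median vehicle wells and 100% = positive control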
STK33 kin inh: human STK33 kinase inhibition | Q9BYT3 | ADP-Glo luminescence, MBP substrate | inhibition, % at 12.5 µM | 27,000 compounds, 0.44% hits; in the data active = inhibition above about 20%
Target sequence (Q9BYT3 whole entry, looked up): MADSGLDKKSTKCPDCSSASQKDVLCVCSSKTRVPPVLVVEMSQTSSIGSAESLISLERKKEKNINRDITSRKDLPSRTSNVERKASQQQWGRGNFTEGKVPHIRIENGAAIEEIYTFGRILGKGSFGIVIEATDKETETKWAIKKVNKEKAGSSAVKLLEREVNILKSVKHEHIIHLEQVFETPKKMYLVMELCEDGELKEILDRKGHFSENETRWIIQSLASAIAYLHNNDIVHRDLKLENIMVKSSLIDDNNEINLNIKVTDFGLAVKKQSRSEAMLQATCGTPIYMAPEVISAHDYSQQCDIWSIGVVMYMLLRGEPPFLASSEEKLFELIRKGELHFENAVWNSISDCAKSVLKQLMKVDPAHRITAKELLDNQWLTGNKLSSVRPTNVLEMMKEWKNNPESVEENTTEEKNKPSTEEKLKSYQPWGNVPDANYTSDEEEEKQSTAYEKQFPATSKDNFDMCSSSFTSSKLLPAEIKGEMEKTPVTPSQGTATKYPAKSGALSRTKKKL
Starred values were filed as active, the others as inactive; ? = inconclusive; . = no result shown.

SMILES	NOMO-1 viab	PD-1 reversal	STK33 kin inh
O=C(CSc1nc2c(c(=O)n1Cc1ccco1)C1(CCCC1)Cc1ccccc1-2)c1cccs1	7.2	-1.2	4.2
O=C(Cn1cnc2sc(-c3ccccc3)cc2c1=O)NCc1ccco1	115.7*	.	5.2
COC(=O)c1c(NC(=O)Cn2ccc([N+](=O)[O-])n2)sc2c1CCCC2	28.0	-1.6	-1.3
CS(=O)(=O)N(CC(=O)Nc1ccc(C(F)(F)F)cc1)c1ccc(Oc2ccccc2)cc1	109.0*	-3.1	-1.8
Cc1cc(NC(=O)C(C)n2cc([N+](=O)[O-])cn2)ccc1Br (stereo not given)	26.2	.	-3.9
C[C@H](CO)N1C[C@H](C)[C@H](CN(C)Cc2ccccc2)Oc2ccc(NC(=O)Nc3cccc4ccccc34)cc2CC1=O	18.4	0.8	-0.2
C[C@H](CO)N1C[C@H](C)[C@H](CN(C)Cc2ccc(-c3ccccc3)cc2)Oc2c(NC(=O)Nc3ccc(F)cc3)cccc2C1=O	70.4	.	.
COc1ccc(N(C(C)C(=O)N2CCOCC2)S(C)(=O)=O)cc1 (stereo not given)	.	.	0.5
O=C1/C(=C/c2c[nH]c3ccccc23)CSc2ccccc21	113.2*	0.7	.
COc1ccc(NC(=O)CSc2ncnc3c2sc2nc(N4CCOCC4)c4c(c23)CC(C)(C)OC4)cc1	99.5*	-5.9	2.7
CN(CC(=O)Nc1cccc(I)c1)S(=O)(=O)c1ccc(Cl)cc1	-13.9	1.0	-2.4
C=C1C(=O)O[C@H]2C1[C@H](OC(=O)/C(=C/CO)COC(=O)/C(C)=C/CO)CC(=C)[C@@H]1CC(=O)[C@@H](C)[C@@H]12 (stereo not given in full)	108.2*	-6.1	-1.3
C[C@@H]1CN([C@@H](C)CO)C(=O)c2cc(NC(=O)CCCCCC(=O)Nc3ccccc3N)ccc2O[C@H]1CN(C)Cc1ccccc1	18.2	0.5	.
C[C@H]1CN([C@@H](C)CO)C(=O)Cc2cc(NC(=O)CCCCCC(=O)Nc3ccccc3N)ccc2O[C@H]1CN(C)Cc1ccc(-c2ccccc2)cc1	142.3*	-3.2	.
C[C@H]1CN([C@@H](C)CO)C(=O)c2cccc(NC(=O)c3nc4ccccc4s3)c2O[C@@H]1CN(C)Cc1ccc(Cl)c(Cl)c1	85.7*	-6.0	.
COc1ccc2c(C)nc(Nc3nc(C)cc(=O)[nH]3)nc2c1	116.9*	-1.1	2.4
COc1cccc(NC(=O)CN(c2cc(Cl)c(Cl)cc2Cl)S(C)(=O)=O)c1	40.4	0.5	-2.1
COc1cc(S(C)=O)ccc1-c1nc2ccncc2[nH]1 (stereo not given)	16.7	7.7	3.3
C[C@H](CO)N1C[C@H](C)[C@H](CN(C)Cc2ccccc2)Oc2ccc(NC(=O)Nc3ccc(C(F)(F)F)cc3)cc2C1=O	91.3*	-5.0	0.3
O=C(CSc1nnc(-c2cccc(Br)c2)n1-c1ccccc1)c1ccc(F)cc1	?	-8.2	5.9
C[C@@H]1CN([C@H](C)CO)C(=O)Cc2cc(NS(=O)(=O)c3ccc(Cl)cc3)ccc2O[C@H]1CN(C)Cc1ccccc1	45.8	.	-1.3
Cc1ccc(-c2noc(CSc3nc(C)cc(C)n3)n2)cc1	14.8	2.4	0.6
CCOc1ccccc1Nc1nc(N)nc(CN2CCCCC2C)n1 (stereo not given)	27.5	.	-2.3
COc1ccc(CN(C)C[C@@H]2Oc3ccc(NC(=O)CCCCCC(=O)Nc4ccccc4N)cc3CC(=O)N([C@H](C)CO)C[C@H]2C)cc1	42.0	0.1	.
CC(C)(C)c1ccc(OCC(=O)Nc2ccccc2C(N)=O)c(Br)c1	23.0	-1.4	-0.9
SMILES	NOMO-1 viab	PD-1 reversal	STK33 kin inh
C[C@H](CO)N1C[C@H](C)[C@H](CN(C)Cc2ccc(C(=O)O)cc2)Oc2c(NC(=O)c3nc4ccccc4s3)cccc2C1=O	20.6	-0.8	.
CC(=O)OC[C@]12CCC(C)=CC1O[C@@H]1[C@H](O)[C@@H](O[C@H]3O[C@H](CO)[C@@H](O)[C@H](O)[C@H]3O)[C@@]2(C)C12CO2 (stereo not given in full)	.	.	4.9
Cc1ccc(S(=O)(=O)Nc2ccc3c(c2)C(=O)N([C@H](C)CO)C[C@@H](C)[C@H](CN(C)Cc2ccc(C(F)(F)F)cc2)O3)cc1	10.4	0.9	-1.0
C[C@@H]1CN([C@H](C)CO)C(=O)c2cc(NC(=O)Nc3ccc(C(F)(F)F)cc3)ccc2O[C@@H]1CN(C)Cc1ccc(-c2ccccc2)cc1	-11.6	0.7	.
Cc1cc2c(C(C)C)c(O)c(O)c(C=O)c2c(O)c1-c1c(C)cc2c(C(C)C)c(O)c(O)c(C=O)c2c1O	110.7*	.	-4.4
CCN(C(=S)Nc1ccc(C)cc1)c1ccccc1	11.5	-3.0	-2.1
O=[N+]([O-])c1ccccc1NCCNS(=O)(=O)c1ccc(Cl)c(Cl)c1	13.8	0.3	0.1
NCCNS(=O)(=O)c1cccc2c(Cl)cccc12	31.4	2.8	4.8
Cc1ccc(NC(=O)CSc2n[nH]c(-c3ccccc3)n2)c(C)c1	0.4	0.1	13.8
Cc1ccc(S(=O)(=O)Nc2ccc3c(c2)CC(=O)N([C@@H](C)CO)C[C@@H](C)[C@@H](CN(C)CC2CCCCC2)O3)cc1	97.1*	-1.3	2.2
O=C(COc1ccc(C(=O)Nc2ccccc2Cl)cc1)Nc1cc(Cl)cc(Cl)c1	16.1	-0.3	3.5
COc1ccc(NC(=O)Nc2ccc3c(c2)CC(=O)N([C@H](C)CO)C[C@H](C)[C@H](CN(C)S(=O)(=O)c2ccc(F)cc2)O3)cc1	125.5*	.	.
Cc1c(C)c(C)c(CSC2CC(=O)N(c3ccccc3)C2=O)c(C)c1C (stereo not given)	4.9	0.4	.
O=C(CNC(=O)c1cn(-c2ccccc2)nc1-c1ccccc1)c1ccccc1	5.5	.	-0.7
C[C@@H]1CN([C@H](C)CO)C(=O)c2cccc(NC(=O)c3cnccn3)c2O[C@@H]1CN(C)Cc1ccc(Cl)c(Cl)c1	35.1	-1.9	.
Cc1sc2nc(SCc3cc(=O)[nH][nH]3)nc(N)c2c1C	6.5	0.1	-1.0
CCOc1ccc(-c2nnc(SCC(=O)O)n2-c2ccccc2)cc1	-8.8	0.6	9.9
CCCCCCCC/C=C\CCCCCCCc1cccc(O)c1C(=O)O	34.5	1.2	-15.9
Cc1ccc(S(=O)(=O)Nc2ccc3c(c2)C(=O)N([C@H](C)CO)C[C@@H](C)[C@H](CN(C)Cc2ccc(Cl)c(Cl)c2)O3)cc1	103.9*	0.4	.
CC(C)c1ccc(NC(=O)CN(C)S(=O)(=O)c2ccc(F)cc2)cc1	14.6	-1.9	-1.9
COC(=O)c1cccc(NC(=O)CSc2n[nH]c(-c3ccc(Cl)cc3)n2)c1	.	.	2.0
O=C(Oc1ccccc1)C(c1ccccc1)c1ccccc1	9.7	-1.1	.
COC(=O)C1=C(C)NC(C)=C(C(=O)OC)C1c1ccc(C(C)C)cc1	110.2*	-0.1	.
C[C@H]1CN([C@@H](C)CO)C(=O)c2cc(NC(=O)Nc3ccc(C(F)(F)F)cc3)ccc2O[C@H]1CN(C)S(=O)(=O)c1ccccc1	97.4*	-1.1	-3.0
C[C@@H]1CN([C@H](C)CO)C(=O)c2cccc(NC(=O)Nc3ccc(C(F)(F)F)cc3)c2O[C@H]1CN(C)Cc1ccccc1	100.6*	-6.8	.
C[C@@H]1CN([C@H](C)CO)C(=O)c2cc(NC(=O)Nc3ccc(F)cc3)ccc2O[C@@H]1CN(C)Cc1ccc(-c2ccccc2)cc1	92.1*	.	.
COc1cc(O)cc2c1C(=O)OC(C)C2 (stereo not given)	10.4	2.0	-1.4

Bioassay records as filed in PubChem BioAssay.
